In PubChem BioAssay:
Activity calls are given as the source filed them. Cut-off read from the data, not from the text of the source, unless noted: active = response above about 15%; inactive = the rest.

system: not listed separately; assay: yeast V-ATPase proton transport modulators, S. cerevisiae, pHLuorin, HTS validation (AID 504600);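 note: plate controls were DMSO for no effect and reference compound for full effect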; details: S. cerevisiae pHLuorin cytosolic pH, at 10 µM, active compounds read high

response, active:
COc1cc([C@@H]2c3cc4c(cc3[C@H](O)[C@H]3COC(=O)[C@H]23)OCO4)cc(OC)c1OC 21%, COc1cc(NC(=O)N[C@@H](Cc2ccccc2)C(=O)O)cc(OC)c1 22.2%, CCCN1C[C@H](CSC)C[C@@H]2c3cccc4[nH]cc(c34)C[C@H]21 78.5%

response, inactive:
COc1cc(/C=C(\C#N)C(=O)N2CCc3ccccc32)ccc1O 1.46%, O=C(Nc1ccccc1)c1ccccc1CCc1ccccc1 -1.57%, COc1ccc(CCN2CCC(Nc3nc4ccccc4n3Cc3ccc(F)cc3)CC2)cc1 4.6%, CCOc1ccc(CC2c3cc(OCC)c(OCC)cc3CCN2C(=O)CN2CCN(C)CC2)cc1OCC (stereo not given) -5.23%, COc1ccc2c(CCNC(=O)c3ccc([N+](=O)[O-])cc3)c[nH]c2c1 -0.21%, O=c1[nH]c(Cc2ccccc2)nc2c1oc1ccccc12 -2.08%, O=C(c1ccccc1)N1CCN(C(=O)c2ccccc2)CC1 -5.95%, COc1ccccc1C1(CC(=O)N2CCCCC2)CCOC(C(C)C)C1 (stereo not given) 2.05%, N=C1C(c2ccccc2)=C(O)CN1CCCO -6.01%, CCS(=O)(=O)Nc1cc(OC)c(OC)cc1Cc1nccc2cc(OC)c(OC)cc12 4.6%, O=C(OCCN1CCCC1)C1(c2ccccc2)CCCC1 1.69%, CC(=O)N1CC2(C)CN(C(C)=O)CC(C)(C1)C2 1.35%, COc1ccc(CCCC(=O)O)c(C)c1 -1.31%, Cc1ccc2c(CN3CCN(Cc4ccc5c(c4)OCO5)CC3)cc(=O)oc2c1C -2.29%, COc1ccc(C(=O)Nc2ccc(OC)c([N+](=O)[O-])c2)cc1Br 4.22%, O=C(Oc1cccccc1=O)c1ccccc1 -32.2%, C=CCc1ccc(OCC(O)COc2ccc(CC=C)cc2OC)c(OC)c1 2.47%, CC1/C(=C\c2ccc(Cl)cc2)C(=O)C2CC1C2(C)C (stereo not given) 0.95%, CCC(=O)c1ccc(O)cc1 3.37%, COc1ccc(C(=O)[C@H]2[C@H]3C(=O)N(c4ccccc4)C(=O)[C@H]3C3C=CC=NN32)cc1 (stereo not given in full) -6.05%, C[C@H](NC(=O)Nc1ccccc1F)C(=O)O -9.72%, C[C@H](NC(=O)OC(C)(C)C)C(=O)NCC1CCC(C(=O)O)CC1 (stereo not given in full) 1.21%

system: anti-desmoglein-3 scFv antibody binding to human DSG3; assay: inhibitors of anti-DSG3 scFv binding to DSG3, pilot screen, biochemical, validation compound set, bead-based, flow cytometry (AID 588368;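 active = binding below the plate cutoff, the plate median minus 3 SD, with a reading above zero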;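 note: signal is the median channel fluorescence of bead-bound GFP antibody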); details: Protein G beads, DSG3-Fc, scFv-GFP binding, at 10 µM, active compounds read low

Binding (% of control), inactive:
COc1cc(/C=C(\C#N)C(=O)N2CCc3ccccc32)ccc1O 105%, O=C(Nc1ccccc1)c1ccccc1CCc1ccccc1 95.3%, COc1ccc(CCN2CCC(Nc3nc4ccccc4n3Cc3ccc(F)cc3)CC2)cc1 138%, CCOc1ccc(CC2c3cc(OCC)c(OCC)cc3CCN2C(=O)CN2CCN(C)CC2)cc1OCC (stereo not given) 108%, COc1ccc2c(CCNC(=O)c3ccc([N+](=O)[O-])cc3)c[nH]c2c1 101%, O=c1[nH]c(Cc2ccccc2)nc2c1oc1ccccc12 97%, O=C(c1ccccc1)N1CCN(C(=O)c2ccccc2)CC1 104%, COc1ccccc1C1(CC(=O)N2CCCCC2)CCOC(C(C)C)C1 (stereo not given) 105%, COc1cc([C@@H]2c3cc4c(cc3[C@H](O)[C@H]3COC(=O)[C@H]23)OCO4)cc(OC)c1OC 102%, N=C1C(c2ccccc2)=C(O)CN1CCCO 93.8%, CCS(=O)(=O)Nc1cc(OC)c(OC)cc1Cc1nccc2cc(OC)c(OC)cc12 106%, O=C(OCCN1CCCC1)C1(c2ccccc2)CCCC1 97%, CC(=O)N1CC2(C)CN(C(C)=O)CC(C)(C1)C2 100%, COc1ccc(CCCC(=O)O)c(C)c1 111%, Cc1ccc2c(CN3CCN(Cc4ccc5c(c4)OCO5)CC3)cc(=O)oc2c1C 106%, COc1ccc(C(=O)Nc2ccc(OC)c([N+](=O)[O-])c2)cc1Br 83.4%, O=C(Oc1cccccc1=O)c1ccccc1 102%, C=CCc1ccc(OCC(O)COc2ccc(CC=C)cc2OC)c(OC)c1 104%, COc1cc(NC(=O)N[C@@H](Cc2ccccc2)C(=O)O)cc(OC)c1 105%, CC1/C(=C\c2ccc(Cl)cc2)C(=O)C2CC1C2(C)C (stereo not given) 99.9%, CCC(=O)c1ccc(O)cc1 94.5%, COc1ccc(C(=O)[C@H]2[C@H]3C(=O)N(c4ccccc4)C(=O)[C@H]3C3C=CC=NN32)cc1 (stereo not given in full) 99.8%, C[C@H](NC(=O)Nc1ccccc1F)C(=O)O 101%, CCCN1C[C@H](CSC)C[C@@H]2c3cccc4[nH]cc(c34)C[C@H]21 105%, C[C@H](NC(=O)OC(C)(C)C)C(=O)NCC1CCC(C(=O)O)CC1 (stereo not given in full) 99.5%
